Data published in PubChem BioAssay (NCATS).
Records with an inconclusive call do not appear. Active and inactive are the calls of the source. The call rests on the fitted dose curve; in most records, active means well fitted inhibition curve with a large enough effect; inconclusive means small, poorly fitted or top-dose-only effect; inactive means flat fitted curve, though single readings scatter.

Columns and labels:
Test in all cases: qHTS profiling for inhibitors of Plasmodium falciparum proliferation (AID 504749); further: nearly all actives have a fitted effect of over 60% in size
Conditions in all cases: P. falciparum in erythrocytes, SYBR Green DNA, 72 h
[1] = test system: CP191
Summary of the method: (§1)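 P. falciparum-infected erythrocytes (0.3% parasitemia, 2.5% hematocrit final) were exposed to compounds for 72 h at 37 C in 5% CO2, then lysed with SYBR Green buffer overnight at room temperature; parasite DNA fluorescence was normalized to artemisinin and DMSO controls.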

[2] = test system: CP192
Summary of the method: as §1

[3] = test system: CP194
Summary of the method: as §1

[4] = test system: CP201
Summary of the method: as §1

[5] = test system: CP203
Summary of the method: as §1

[6] = test system: CP211
Summary of the method: as §1

[7] = test system: CP215
Summary of the method: as §1

[8] = test system: CP217
Summary of the method: as §1

[9] = test system: CP237
Summary of the method: as §1

[10] = test system: CP238
Summary of the method: as §1

[11] = test system: CP247
Summary of the method: as §1

[12] = test system: CP250
Summary of the method: as §1

[13] = test system: CP252
Summary of the method: as §1

[14] = test system: CP256
Summary of the method: as §1

[15] = test system: CP260
Summary of the method: as §1

[16] = test system: CP262
Summary of the method: as §1

[17] = test system: CP265
Summary of the method: as §1

[18] = test system: CP266
Summary of the method: as §1

[19] = test system: CP268
Summary of the method: as §1

[20] = test system: CP269
Summary of the method: as §1

Measured: Potency
Potency means the concentration at half of the fitted maximal effect.

CC[C@]1(O)CC2CN(CCc3c([nH]c4ccccc34)[C@@](C(=O)OC)(c3cc4c(cc3OC)N(C)[C@H]3[C@@](O)(C(=O)OC)[C@H](OC(C)=O)[C@]5(CC)C=CCN6CC[C@]43[C@@H]65)C2)C1 (stereo partly drawn)
active: [1] 2820 nM | [2] 4260 nM | [3] 3010 nM | [4] 4780 nM | [5] 4260 nM | [6] 1510 nM | [7] 2130 nM | [8] 3980 nM | [9] 158 nM | [10] 3160 nM | [11] 355 nM | [12] 3550 nM | [13] 3550 nM | [14] 2510 nM | [15] 158 nM | [16] 1070 nM | [17] 3980 nM | [18] 3790 nM | [19] 6750 nM | [20] 1900 nM

CC(=O)O[C@H]1C(=O)[C@@]2(C)[C@H]([C@H](OC(=O)c3ccccc3)[C@]3(O)C[C@H](OC(=O)[C@H](O)[C@@H](NC(=O)c4ccccc4)c4ccccc4)C(C)=C1C3(C)C)[C@]1(OC(C)=O)CO[C@@H]1C[C@@H]2O
active: [1] 178 nM | [2] 675 nM | [3] 675 nM | [4] 953 nM | [5] 849 nM | [6] 478 nM | [7] 1350 nM | [8] 562 nM | [9] 708 nM | [10] 251 nM | [11] 355 nM | [12] 708 nM | [13] 178 nM | [14] 282 nM | [15] 355 nM | [16] 953 nM | [17] 891 nM | [20] 536 nM
